# Sm TGR block: blocks Schistosoma mansoni thioredoxin glutathione reductase; Q962Y6; purified TGR, DTNB reduction, TNB absorbance 405 nm; Potency, µM (highest dose often 114 µM), usual class: inhibitors; 360,000 tested, 3% active; AID 485364; also: nearly all actives have a fitted effect of over 60% in size
#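 TGR 20 nM + NADPH 100 uM (dispensed conc.), cpd preinc 15 min RT; start with NADPH (500 uM addition) then DTNB (15 mM addition). Kinetic TNB absorbance, 405 nm filter. Four-parameter Hill fit across titration.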
# HCMV antiviral: blocks human cytomegalovirus replication. HFF cells, HCMV-luciferase reporter, 72 h; stronger effect = lower value. activity change, negative = inhibition, % at 57.5 µM. 410,000 tested, 4.5% active. AID 1259415; in the data active = activity change below about -60%; inconclusive = no clear call, values can overlap the other calls; inactive = above about -39%
#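 After 16 h attachment at 37C, HFF cells received test compound and HCMV-luciferase (1 PFU/cell); reporter luminescence read 72 h later, data normalized against buffer-only and known inhibitor Salinomycin.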
# Pf growth 48h: P. falciparum growth inhibition at 48 hours (one generation) | P. falciparum luciferase growth in erythrocytes, 48 h | Potency, µM (series often up to 28.7 µM), actives largely listed as inhibitors | 310,000 tested, 5.9% active | AID 504832
#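 Cell-based growth assay: transgenic P. falciparum expressing firefly luciferase, cultured in red cells within RPMI 1640 containing 0.5% w/v Albumax, 24 mM bicarbonate and gentamycin. A drop in luciferase activity indicates inhibition.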
# Pf growth 96h: inhibits malaria parasite growth, 96 h; 320,000 tested, 6.9% active; Potency, µM (titrated, usually from 28.7 µM), hits mostly inhibitors; AID 504834; P. falciparum luciferase reporter growth, 96 h
#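 Delayed-death screen, second-generation endpoint: infected erythrocytes, 2% hematocrit, 0.05% parasitemia final; 96 hours at 37 C, 5% CO2; luciferase detection reagent; luminescence decrease equals reduced growth.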
# Giardia FBPA inh-1: inhibitors of Giardia lamblia fructose-1,6-bisphosphate aldolase; purified Giardia FBPA; A8B2U2; Potency, µM (doses to about 59.6 µM), most hits filed as inhibitors; AID 2451; 290,000 tested, 0.71% active; also: nearly all actives have a fitted effect of over 55% in size
# Target sequence (A8B2U2 whole entry, looked up): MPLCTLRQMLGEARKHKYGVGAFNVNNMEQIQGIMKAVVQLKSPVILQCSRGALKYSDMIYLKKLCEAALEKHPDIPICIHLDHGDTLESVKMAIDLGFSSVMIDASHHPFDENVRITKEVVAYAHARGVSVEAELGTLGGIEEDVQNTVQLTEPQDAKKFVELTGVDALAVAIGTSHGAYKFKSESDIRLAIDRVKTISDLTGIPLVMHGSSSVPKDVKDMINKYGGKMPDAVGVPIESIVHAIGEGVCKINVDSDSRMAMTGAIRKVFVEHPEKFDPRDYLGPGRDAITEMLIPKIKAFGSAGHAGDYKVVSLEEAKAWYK
#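 40 nM FBPA preincubated 10 min at RT with compound (up to 57.5 uM final), then substrate plus GAPDH/TPI/NAD/arsenate coupling and diaphorase/resazurin added. Fluorescence read after 20 min at RT, 525/598 nm.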
# Giardia growth: inhibitors of Giardia lamblia growth; shares compounds with Giardia FBPA inh-1; AID 2785; 1,500 tested, 5% active; Potency, µM (titrated, usually from 57.5 µM), most hits filed as inhibitors; Giardia lamblia trophozoite growth inhibition;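 also: trophozoites exposed to compound for 48 h at 37 °C; nearly all actives have a fitted effect of over 70% in size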
# Mammalian tox: toxic to mammalian cells in Giardia aldolase counter-screen | shares compounds with Giardia FBPA inh-1 | mammalian cell viability counter-screen, qHTS | Potency, µM (titrated, usually from 57.5 µM), most hits filed as inhibitors | 1,500 tested, 4% active | AID 2786;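 also: Chinese hamster ovary cells used as mammalian cytotoxicity surrogate; viability measured as cellular ATP by luminescence; compound exposure lasted 48 h before reading; nearly all actives have a fitted effect of over 60% in size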
# Giardia FBPA inh-2: confirmation of Giardia fructose-bisphosphate aldolase inhibitors; 1,500 tested, 5% active; AID 2787; shares compounds with Giardia FBPA inh-1; Potency, µM (titrated, usually from 57.5 µM), most hits filed as inhibitors; purified Giardia aldolase enzyme activity, qHTS; also: nearly all actives have a fitted effect of over 45% in size
# Rabbit FBPA inh: rabbit FBP aldolase inhibition by Giardia aldolase hits; shares compounds with Giardia FBPA inh-1; Rabbit muscle FBPA enzyme inhibition, selectivity counter-screen; Potency, µM (top dose mostly 57.5 µM), usual class: inhibitors; 1,500 tested, 4% active; also: nearly all actives have a fitted effect of over 60% in size
# Target sequence (P00883 whole entry, looked up): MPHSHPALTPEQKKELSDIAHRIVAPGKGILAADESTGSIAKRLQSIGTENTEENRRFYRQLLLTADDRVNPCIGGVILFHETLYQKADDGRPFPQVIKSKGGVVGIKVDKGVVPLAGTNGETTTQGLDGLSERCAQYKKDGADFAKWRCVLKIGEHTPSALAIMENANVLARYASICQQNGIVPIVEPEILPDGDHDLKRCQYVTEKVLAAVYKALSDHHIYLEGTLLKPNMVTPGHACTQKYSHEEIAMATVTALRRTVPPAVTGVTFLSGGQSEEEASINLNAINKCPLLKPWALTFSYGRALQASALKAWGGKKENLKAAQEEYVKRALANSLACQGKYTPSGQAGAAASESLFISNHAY
# GAPDH counter: GAPDH inhibition flagged for Giardia aldolase hits; 1,500 tested, 6% active; Potency, µM (doses to about 57.5 µM), most hits filed as inhibitors; GAPDH coupling enzyme counterscreen, biochemical, qHTS; shares compounds with Giardia FBPA inh-1; also: nearly all actives have a fitted effect of over 55% in size
# Numbers stand for hits; . = inactive; ? = inconclusive; / = no result given; [ ] = dose if it differs, or a comment. Most compounds without a hit are left out; they make up all but 14% or so of the library. Unless noted, calls follow the shape of the dose curve; as a rule, active = well fitted curve in the direction sought with a large enough effect; inconclusive = small, poorly fitted or top-dose-only effect, or another doubt; inactive = no such curve, though single readings can be large; an effect the other way counts as inactive or inconclusive.
SMILES,Sm TGR block,HCMV antiviral,Pf growth 48h,Pf growth 96h,Giardia FBPA inh-1,Giardia growth,Mammalian tox,Giardia FBPA inh-2,Rabbit FBPA inh,GAPDH counter
C/C(=N\NC(=O)c1ccc(Cl)c(Cl)c1)c1ccccn1,.,-99,0.59µM,?,?,.,2.9µM,.,.,.
O=C(/C=C/c1ccc([N+](=O)[O-])cc1)Nc1cccc(C(=O)Nc2ccccc2C(=O)O)c1,.,.,.,.,.,/,/,/,/,/
O=C(N/N=C/C=C/c1cccc([N+](=O)[O-])c1)c1ccncc1,.,.,.,.,16µM,28µM,.,.,.,.
Cc1cccc(NC(=O)CSc2n[nH]c(-c3ccncc3)n2)c1C,.,.,.,.,22µM,.,.,.,.,.
CCCCN1C(=O)NC(=O)C2(Cc3c(nc4ccccn4c3=O)N3CCc4ccccc4C32)C1=O (centres undefined),?,.,?,.,.,/,/,/,/,/
COc1ccc(C(OCCN2CCC[C@H](C(=O)O)C2)(c2ccc(OC)cc2)c2ccc(OC)cc2)cc1,/,/,/,/,.,/,/,/,/,/
O=C(OCc1cn([C@H]2C[C@H](c3ccccc3)N(CC3CCCCC3)C[C@@H]2O)nn1)c1ccccc1,/,.,/,/,/,/,/,/,/,/
COc1ccccc1N(C)S(=O)(=O)c1ccc(C(=O)N2CCC2)cc1,.,.,.,.,/,/,/,/,/,/
CSCCC(NS(=O)(=O)c1ccccc1)C(=O)OCc1cc(=O)oc2cc(O)ccc12 (centres undefined),.,.,.,?,/,/,/,/,/,/
COc1ccc(N2CSC3=C(C#N)C(c4cccc(OC)c4OC)CC(=O)N3C2)cc1 (centres undefined),22µM,.,/,?,2µM,.,.,?,?,?
Nn1c(C2COc3ccccc3O2)n[nH]c1=S (centres undefined),.,.,?,?,6.3µM,.,.,?,?,?
Cc1ccc2c(c1)c1c3n2CCN(CCC#N)C3CCC1 (centres undefined),/,.,/,/,/,/,/,/,/,/
COc1ccccc1-c1cn[nH]c1-c1ccc(O)cc1O,.,.,?,?,.,/,/,/,/,/
CCC1(C)Cc2ccccc2-c2nc(NN)[nH]c(=O)c21 (centres undefined),.,.,?,?,22µM,.,.,.,.,.
COc1ccccc1CNc1ncccn1,.,.,.,.,18µM,.[10.4 µM],.,.,.,.
COC(=O)Cc1[nH]n(-c2nc3ccccc3s2)c(=O)c1C(C)=Nc1ccc(Cl)cc1,.,.,.,.,15.8µM,?,.,.,.,.
COc1cc(OC)cc(C(=O)N2CCN(Cc3ccccc3[N+](=O)[O-])CC2)c1,.,.,.,.,18µM,.[10.4 µM],.,.,.,.
CCc1nnc(NC(=O)c2ccc(S(=O)(=O)N(CC)Cc3ccccc3)cc2)o1,.,?,.,.,.,/,/,/,/,/
COCC(=O)Nc1nc2ccccc2s1,.,.,.,.,.,/,/,/,/,/
CCN(CCNCC(O)COCc1ccc(Cl)cc1)c1cccc(C)c1 (centres undefined),.,.,8.28µM,?,22.3µM,.,.,.,.,.
Brc1cccc(-c2nc3cccnc3nc2-c2cccc(Br)c2)c1,.,.,.,?,.,/,/,/,/,/
Cc1csc(N/N=C/c2ccccn2)n1,.,-103,.,?,16µM,.[10.4 µM],25µM,.,.,.
O=C1CCCN2N=C(SCC(=O)Nc3ccc([N+](=O)[O-])cc3)SC2=N1,.,.,.,.,.,/,/,/,/,/
CCCCN=CN1c2ccccc2-n2cccc2C1c1ccc(CC)cc1 (centres undefined),/,.,/,/,/,/,/,/,/,/
Cc1c(N=Nc2c(O)[nH]c(=O)[nH]c2=O)c(=O)n(-c2ccccc2)n1C,.,.,.,.[5.75 µM],16µM,.[10.4 µM],.,.,.,.
SMILES,Sm TGR block,HCMV antiviral,Pf growth 48h,Pf growth 96h,Giardia FBPA inh-1,Giardia growth,Mammalian tox,Giardia FBPA inh-2,Rabbit FBPA inh,GAPDH counter
CCN(CC(=O)Nc1ccc(NC(C)=O)cc1)C(=O)CSCc1c(C)noc1C,.,.,.,.,/,/,/,/,/,/
Cc1ccc2c(c1)c1c(c(=O)n(-c3ccccc3)c(=O)n1CC(=O)N1CCCC1)n2C,.,.,/,/,/,/,/,/,/,/
NC(=S)Nc1nc2ccccc2s1,.,-108,?,?,5.6µM,.,?,.,.,.
CCc1nnc(NC(=O)CN2CCN(CC)CC2)s1,.,.,.,.,3.5µM,.[10.4 µM],.,.,.,.
Cc1ccc(OCC(=O)Nc2ccc(C(=O)Nc3ccccc3C(=O)O)cc2)cc1C,/,.,/,/,/,/,/,/,/,/
CCOC(=O)N1CCN(CC(=O)Nc2nnc(C(F)(F)F)s2)CC1,.,.,.,.,5µM,?,.,.,.,.
O=C(N/N=C/c1ccccn1)c1cccc([N+](=O)[O-])c1,.,.,?,.,16µM,.,?,.,.,.
O=C(CSC1=NS(=O)(=O)c2cc(F)ccc2N1)NCc1ccccc1Cl,.,.,.,.,/,/,/,/,/,/
COc1cccc(C(=O)N2CCN(Cc3ccccc3Br)CC2)c1,.,.,.,?,16µM,.[10.4 µM],.,.,.,.
O=C(c1ccc(S(=O)(=O)N2CCCC2)cc1)N1CCCCC1,.,.,.,.,/,/,/,/,/,/
COc1cc(/C=N/Nc2nc(=O)[nH]nc2C)cc([N+](=O)[O-])c1O,.,.,1.2µM,0.66µM,20µM,?,.,.,.,.
Cc1ccc(C(=O)Nc2ncc([N+](=O)[O-])s2)cc1,.,-70,.,.,16µM,?,40µM,?,25µM,28µM
COc1ccc(CNC(=O)c2cccc(S(=O)(=O)N3CCN(c4ccc(F)cc4)CC3)c2)cc1,.,?,?,?,/,/,/,/,/,/
Cc1[nH]c(=S)c(C#N)c(-c2ccco2)c1C(=O)N(C)C,.,.,.,.,20µM,?,.,.,.,.
O=C(CSc1nnc(CNC(=O)c2ccco2)o1)Nc1cccc(F)c1,.,?,.,.,.,/,/,/,/,/
CCN(CC)CCN(Cc1cc2cc3c(cc2[nH]c1=O)OCCO3)C(=S)NCC1CCCO1 (centres undefined),/,.,.,.,7.92µM,.,.,.,.,.
Cc1ccc(C)c(C(Nc2ccccc2)c2ccc3ccc(C)nc3c2O)c1 (centres undefined),/,.,/,/,/,/,/,/,/,/
Cc1nc(N2CCOCC2)[nH]c(=O)c1C,.,.,.,.,.,/,/,/,/,/
COc1ccccc1N1C(=O)CC(Sc2ncccc2C(=O)O)C1=O (centres undefined),.,.,.,.,.,/,/,/,/,/
Cc1ccc(NC(=O)Cn2c(-c3nonc3N)nc3ccccc32)cc1C,.,.,/,/,/,/,/,/,/,/
COc1ccc(Cc2ccccc2C(=O)O)cc1,/,.,/,/,/,/,/,/,/,/
Cc1ccc(C(=O)N/N=C\c2ccccn2)cn1,.,.,.,.,7.9µM,.,.,.,.,.
N#C/C(=C(\O)c1cc(Cl)sc1Cl)c1nc2ccccc2[nH]1,.,.,.,.,25.1µM,.,.,.,.,?
O=c1[nH][nH]c(=S)n1-c1ccccc1C(F)(F)F,?,/,.,.,18µM,?,.,.,.,.

# Source: PubChem BioAssay (National Center for Advancing Translational Sciences (NCATS))
